# Assay results taken from PubChem BioAssay.
# Activity calls are given as the source filed them. Unless noted, no rule for the calls is given here.
# Assays:
# [1] = resazurin metabolic signal in HepG2 cells – cell-based, resazurin fluorescence, 24 h, PK04 Diversity Set, profiling panel (AID 1172); settings: HepG2 viability, higher = more signal; also: test concentration not given here
# [2] = budding yeast growth changes without added modifier – OD600, strain BY4716, 24 h, basal condition, primary screen (AID 1173); settings: S. cerevisiae BY4716 growth, OD600, 24 h; higher = more signal, called active from +8 up or from −8 down
# [3] = viability profiling in MM1S myeloma cells – cell-based, resazurin fluorescence, basal, 24 h, PK04 Diversity Set, profiling panel (AID 1174); settings: higher = more signal, called active from +8 up or from −8 down;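 also: MM1S multiple myeloma cell line; test concentration not given here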
# [4] = molecular target: Dihydroorotate dehydrogenase (quinone), mitochondrial (Plasmodium falciparum (isolate 3D7)) (UniProt Q08210); assay: inhibition of P. falciparum DHODH – biochemical, C-terminal His tag, absorbance 600 nm, primary screen (AID 1175); settings: PfDHODH enzyme, DCIP absorbance 600 nm; higher = more signal, called active from +8 up or from −8 down;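 also: recombinant parasite enzyme with a five histidine tag at its C terminus; test concentration not given here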
# Sequence of Dihydroorotate dehydrogenase (quinone), mitochondrial (Plasmodium falciparum (isolate 3D7)) (Q08210 whole entry, looked up): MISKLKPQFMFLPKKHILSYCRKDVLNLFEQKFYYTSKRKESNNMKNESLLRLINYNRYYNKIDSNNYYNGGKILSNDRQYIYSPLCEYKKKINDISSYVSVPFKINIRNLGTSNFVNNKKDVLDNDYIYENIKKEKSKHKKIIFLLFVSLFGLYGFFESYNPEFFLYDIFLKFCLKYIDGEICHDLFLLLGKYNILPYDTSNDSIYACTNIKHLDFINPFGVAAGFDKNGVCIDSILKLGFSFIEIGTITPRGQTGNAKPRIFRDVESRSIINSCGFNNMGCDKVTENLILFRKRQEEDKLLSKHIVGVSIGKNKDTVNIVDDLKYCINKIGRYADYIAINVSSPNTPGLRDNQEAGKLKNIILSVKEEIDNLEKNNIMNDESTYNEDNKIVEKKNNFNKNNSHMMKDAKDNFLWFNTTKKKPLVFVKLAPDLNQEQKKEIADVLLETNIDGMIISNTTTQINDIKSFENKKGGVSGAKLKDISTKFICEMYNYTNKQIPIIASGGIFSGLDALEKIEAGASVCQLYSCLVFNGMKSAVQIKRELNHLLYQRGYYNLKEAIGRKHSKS
# [5] = inhibition of PAO1 biofilm formation – strain PAO1, LB-PBS medium, absorbance 600 nm, primary screen (AID 1176); also: test concentration not given here; settings: P. aeruginosa PAO1 growth/biofilm, A600, 12 h; higher = more signal
# [6] = growth modulation of vineyard yeast isolate – strain RM11-1a, OD600, basal, 24 h, primary screen (AID 1177);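 also: cultures grown under basal conditions with no added stressor; test concentration not given here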; settings: S. cerevisiae RM11-1a growth, OD600, 24 h; higher = more signal, called active from +8 up or from −8 down
# [7] = growth of efflux-deficient E. coli DRC39 – strain DRC39, OD650, 24 h, E. coli filamentation inducers, primary screen (AID 1178);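 also: growth measured as culture turbidity by optical density at 650 nm; test concentration not given here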; settings: E. coli DRC39 acrAB, higher = more signal, called active from +8 up or from −8 down
# [8] = growth of efflux-deficient E. coli DRC39 – strain DRC39, OD650, 48 h, E. coli filamentation inducers, primary screen (AID 1179);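 also: screen aims at cell division blockers that make cells filament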; settings: E. coli DRC39 delta-acrAB growth, higher = more signal, called active from +8 up or from −8 down
# [9] = viability profiling in RPMI8226 myeloma cells – cell-based, resazurin fluorescence, basal, 24 h, PK04 Diversity Set, profiling panel (AID 1180); settings: higher = more signal;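 also: RPMI8826 multiple myeloma cell line at 5000 cells per well; test concentration not given here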
# [10] = molecular target: E3 ubiquitin-protein ligase XIAP (Homo sapiens) (UniProt P98170); assay: small molecules binding XIAP protein – biophysical, small-molecule microarray, fluorescence 635 nm, primary screen (AID 1181); settings: higher = more signal;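 also: score merges 667 nm emission and signal to noise over triplicate slides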
# Sequence of E3 ubiquitin-protein ligase XIAP (Homo sapiens) (P98170 whole entry, looked up): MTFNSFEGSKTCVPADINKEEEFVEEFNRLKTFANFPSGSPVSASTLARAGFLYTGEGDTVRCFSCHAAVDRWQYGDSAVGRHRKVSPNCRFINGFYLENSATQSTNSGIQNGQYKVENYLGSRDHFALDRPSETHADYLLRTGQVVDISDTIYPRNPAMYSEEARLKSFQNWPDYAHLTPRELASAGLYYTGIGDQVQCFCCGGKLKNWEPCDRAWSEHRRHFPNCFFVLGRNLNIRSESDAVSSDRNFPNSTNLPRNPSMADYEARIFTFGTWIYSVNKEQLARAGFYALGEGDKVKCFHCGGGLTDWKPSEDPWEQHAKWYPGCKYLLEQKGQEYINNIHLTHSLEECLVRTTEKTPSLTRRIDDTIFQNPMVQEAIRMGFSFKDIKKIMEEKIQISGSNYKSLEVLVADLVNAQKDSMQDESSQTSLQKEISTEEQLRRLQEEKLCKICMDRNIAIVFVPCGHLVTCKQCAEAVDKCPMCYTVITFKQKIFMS
SMILES,z-score [1],z-score [2],z-score [3],composite z-score [4],z-score [5],z-score [6],z-score [7],z-score [8],z-score [9],composite z-score [10]
COC(=O)C(CC#Cc1ccc2c(c1)[C@]1(C(=O)N2)[C@H](C(=O)N2CCCCCCC2)[C@H]2C(=O)O[C@H](c3ccccc3)[C@H](c3ccccc3)N2[C@@H]1c1ccc(O)cc1)C(=O)OC,0.436,-0.636 (inactive),0.636 (inactive),-0.665 (inactive),0.473 (inactive),-0.016 (inactive),-0.177 (inactive),-0.312 (inactive),0.402,0.0512
COc1ccc(-c2cc3c(c(-c4ccccc4)n2)[Si](C(C)C)(C(C)C)O[C@H]3c2ccccc2)cn1,0.158,0.509 (inactive),0.117 (inactive),-0.349 (inactive),0.35 (inactive),-0.824 (inactive),0.0539 (inactive),-0.508 (inactive),0.184,0.113
COC(=O)Cn1c(C(=O)N2CCCC2)cc2c1C[C@H]1CN(C(=O)c3ccccc3)[C@@](Cc3ccc(OC)cc3)(C(=O)OC)[C@@H]21,0.101,1.5 (inactive),-2.14 (inactive),-0.632 (inactive),0.259 (inactive),0.569 (inactive),-0.506 (inactive),-0.031 (inactive),-2.1,0.311
C#C[C@H](O[Si](C#Cc1ccccc1)(C(C)C)C(C)C)c1ccccc1,-0.271,-17.7 (active),-0.633 (inactive),-0.203 (inactive),0.738 (inactive),-11.8 (active),-0.329 (inactive),0.127 (inactive),-0.533,0.0049
[N-]=[N+]=NCc1ccccc1C[C@@]1(C(=O)O)N=C(c2ccc(OCCCO)cc2)O[C@@H]1c1ccccc1N=[N+]=[N-],0.0549,-1 (inactive),-1.47 (inactive),0.313 (inactive),0.755 (inactive),-0.268 (inactive),0.604 (inactive),0.331 (inactive),-0.876,0.0524
Cc1ccccc1C(O)C1C=CC2C(=O)N(c3ccccc3)C(=O)C2N1Nc1ccc(C#N)cc1 (stereo not given),-0.709,-0.257 (inactive),0.132 (inactive),0.513 (inactive),1.26 (inactive),0.302 (inactive),0.493 (inactive),0.0888 (inactive),-0.0953,0.198
CC(C)C[C@@H]1NC(=O)[C@H]2C[C@@H](C(=O)NCCCCCC[N+](C)(C)C)[C@@H](c3ccc(O)cc3)N2C1=O,1.27,-0.213 (inactive),0.771 (inactive),-1.51 (inactive),-1.04 (inactive),0.817 (inactive),0.385 (inactive),0.19 (inactive),0.985,-0.176
NC(=O)NCC#Cc1ccc2c(c1)[C@]1(C(=O)N2)[C@H](C(N)=O)[C@H]2C(=O)O[C@H](c3ccccc3)[C@H](c3ccccc3)N2[C@@H]1c1ccccc1OCCO,0.979,-0.275 (inactive),0.369 (inactive),-0.793 (inactive),0.75 (inactive),0.785 (inactive),0.285 (inactive),0.0072 (inactive),0.295,0.234
O=C1NC(=O)C2C1C=CC(C(O)C=Cc1ccc([N+](=O)[O-])cc1)N2Nc1ccccn1 (stereo not given),-0.629,-0.203 (inactive),-0.373 (inactive),0.643 (inactive),1.23 (inactive),0.086 (inactive),0.195 (inactive),-0.466 (inactive),-0.742,0.289
O=C1OCC=C[C@H]2OC34C=CCN(Cc5ccccc5)C(=O)[C@H]3N(CCO)C(=O)[C@@H]4[C@@H]12 (stereo not given in full),1.21,-0.999 (inactive),1.6 (inactive),-0.415 (inactive),0.317 (inactive),-0.77 (inactive),0.508 (inactive),0.186 (inactive),0.894,-0.16
CCC1=C2CN(Cc3ccccc3Br)[C@@H]([C@@H](O)Cc3ccccc3)C2C=CCC1 (stereo not given in full),0.596,-5.76 (inactive),-1.3 (inactive),-2.74 (inactive),-0.693 (inactive),-0.177 (inactive),1 (inactive),0.441 (inactive),-1.25,0.0451
O=C/C=C/c1ccccc1Cl,0.965,-7.23 (inactive),0.413 (inactive),-0.516 (inactive),-0.227 (inactive),-1.17 (inactive),0.834 (inactive),0.496 (inactive),2.16,-0.0393
O=C1C2C=CC(C(O)c3ccccc3)N(n3cnnc3)C2C(=O)N1Cc1ccccc1 (stereo not given),-0.362,-0.0402 (inactive),-0.468 (inactive),-1.03 (inactive),1.87 (inactive),-1.08 (inactive),-0.456 (inactive),-1.03 (inactive),-0.974,0.23
CCCNC(=O)[C@@H]1c2ccccc2C(=O)N(C2CCCCC2)[C@H]1c1ccc(CO)cc1,0.358,1.27 (inactive),-0.206 (inactive),1.05 (inactive),-0.329 (inactive),1.61 (inactive),0.619 (inactive),0.521 (inactive),-0.154,0.304
COC(=O)C1=CC(c2ccc(CO)cc2)=CC(c2cccs2)N(Cc2cccc(OC(F)(F)F)c2)C=C1C(=O)OC (stereo not given),-0.55,-0.871 (inactive),-1.67 (inactive),-5.67 (inactive),0.683 (inactive),1.62 (inactive),0.0045 (inactive),-0.964 (inactive),-0.701,0.109
C=C[C@H](OC)[C@@H](OC(=O)Nc1ccc(SC)cc1)c1ccc(O)c(F)c1,-0.0359,-2.99 (inactive),0.0545 (inactive),-2.05 (inactive),1.88 (inactive),-0.703 (inactive),0.543 (inactive),0.519 (inactive),0.035,-0.192
Cc1ccc(S(=O)(=O)N2[C@@H](c3ccccc3)C(C(=O)O)=CC[C@H]2c2ccccc2)cc1,-1.18,0.131 (inactive),-2.14 (inactive),1.03 (inactive),-0.0727 (inactive),0.256 (inactive),-0.992 (inactive),-1.25 (inactive),-1.8,0.261
C#CCCCON=C1C[C@@H](O)[C@@H](O)[C@@H]2[C@@H]3C(=O)N(Cc4ccc5c(c4)OCO5)C(=O)[C@@H]3CC[C@@H]12,0.606,0.532 (inactive),0.241 (inactive),0.175 (inactive),-0.993 (inactive),0.577 (inactive),0.571 (inactive),0.186 (inactive),1.42,0.0785
CCOC(=O)C1=CC[C@@H](c2ccccc2)N(S(=O)(=O)c2ccc(C)cc2)[C@H]1C,0.302,1.11 (inactive),-0.209 (inactive),-1.18 (inactive),-0.0601 (inactive),1.43 (inactive),-0.472 (inactive),-0.4 (inactive),-0.875,0.0512
C#CCNC(/C=C/c1ccccc1)CO (stereo not given),-0.316,0.668 (inactive),-0.498 (inactive),0.657 (inactive),0.449 (inactive),1.62 (inactive),0.238 (inactive),0.188 (inactive),-0.153,0.0338
